Assay results: PubChem BioAssay (NCATS)
Inconclusive results are not listed. Entries that show only a call come without a potency. A number with no mark means an inactive call. Calls of active or inactive are those of the source. Calls follow the shape of the dose curve; as a rule, active = well fitted curve in the direction sought with a large enough effect; inconclusive = small, poorly fitted or top-dose-only effect, or another doubt; inactive = no such curve, though single readings can be large; an effect the other way counts as inactive or inconclusive.

What was measured:
[1] = qHTS of pediatric cancer cell lines to identify multiple opportunities for drug repurposing: Primary screen for BT-37 cells (AID 1347094); also: series mostly up to about 57 µM
Summary of the method: (§1)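 Cells seeded at 500-1,000 cells/well in growth media, rested 5 hours at 37 degrees C, 5% CO2, then dosed; MIPE compounds at 11-point (from 0.78 nM) and NPC at 8-point (from 0.59 nM) final concentrations. Viability by CellTiter-Glo luminescence after 48 hours.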

[2] = qHTS of pediatric cancer cell lines to identify multiple opportunities for drug repurposing: Primary screen for NB-EBc1 cells (AID 1347095)
Summary of the method: as §1

[3] = qHTS of pediatric cancer cell lines to identify multiple opportunities for drug repurposing: Primary screen for U-2 OS cells (AID 1347096); also: nearly all actives have a fitted effect of over 50% in size
Summary of the method: (§2)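 Cells (500-1,000/well) rested 5 h, then received compounds for 48 h; metabolically active cells were measured by CellTiter-Glo luminescence. Final concentrations spanned up to 46 µM (MIPE, 11-point) or 0.59 nM-46 µM (NPC, 8-point) in primary screens, 11-point in follow-ups.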

[4] = qHTS of pediatric cancer cell lines to identify multiple opportunities for drug repurposing: Primary screen for Saos-2 cells (AID 1347097); also: nearly all actives have a fitted effect of over 40% in size
Summary of the method: as §1

[5] = qHTS of pediatric cancer cell lines to identify multiple opportunities for drug repurposing: Primary screen for SK-N-SH cells (AID 1347098);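 also: DMSO served as neutral control and bortezomib at 2.3 µM as positive control; nearly all actives have a fitted effect of over 65% in size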
Summary of the method: as §2

[6] = qHTS of pediatric cancer cell lines to identify multiple opportunities for drug repurposing: Primary screen for NB1643 cells (AID 1347099); also: nearly all actives have a fitted effect of over 50% in size
Summary of the method: as §1

[7] = qHTS of pediatric cancer cell lines to identify multiple opportunities for drug repurposing: Primary screen for LAN-5 cells (AID 1347100)
Summary of the method: as §2

[8] = qHTS of pediatric cancer cell lines to identify multiple opportunities for drug repurposing: Primary screen for BT-12 cells (AID 1347101); also: nearly all actives have a fitted effect of over 25% in size
Summary of the method: as §2

[9] = qHTS of pediatric cancer cell lines to identify multiple opportunities for drug repurposing: Primary screen for OHS-50 cells (AID 1347103); also: nearly all actives have a fitted effect of over 40% in size; also: potency is read from the fitted curve at half-maximal effect
Summary of the method: as §2

[10] = qHTS of pediatric cancer cell lines to identify multiple opportunities for drug repurposing: Primary screen for RD cells (AID 1347104); also: nearly all actives have a fitted effect of over 55% in size
Summary of the method: as §1

[11] = qHTS of pediatric cancer cell lines to identify multiple opportunities for drug repurposing: Primary screen for MG 63 (6-TG R) cells (AID 1347105); also: nearly all actives have a fitted effect of over 50% in size
Summary of the method: as §1

[12] = qHTS of pediatric cancer cell lines to identify multiple opportunities for drug repurposing: Primary screen for control Hh wild type fibroblast cells (AID 1347106);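 also: series mostly up to about 46 µM; a drop in luminescence marks cytotoxicity and a rise apparent proliferation; nearly all actives have a fitted effect of over 55% in size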
Summary of the method: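 Viability after 48 h compound treatment at 37C, 500-1,000 cells/well, read as ATP luminescence with CellTiter-Glo. Primary screens used 11-point (MIPE, 0.78 nM-46 µM) or 8-point (NPC, 0.59 nM-46 µM) final concentrations; follow-up screens used 11-point dilutions.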

[13] = qHTS of pediatric cancer cell lines to identify multiple opportunities for drug repurposing: Primary screen for Rh30 cells (AID 1347107); also: series mostly up to about 46 µM; nearly all actives have a fitted effect of over 75% in size
Summary of the method: as §2

[14] = qHTS of pediatric cancer cell lines to identify multiple opportunities for drug repurposing: Primary screen for Rh41 cells (AID 1347108);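 also: series mostly up to about 46 µM; luminescence drop marks cytotoxic hits; nearly all actives have a fitted effect of over 70% in size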
Summary of the method: as §1

[15] = qHTS of pediatric cancer cell lines to identify multiple opportunities for drug repurposing: Primary screen for Rh18 cells (AID 1347102); also: nearly all actives have a fitted effect of over 65% in size
Summary of the method: as §2

With `NCC(=O)CCC(=O)O` as the compound, how does the Potency [1] read?
Its Potency is “inactive”.

What about the Potency [2] of the same compound?
Its Potency is “inactive”.

What about the Potency [3] of the same compound?
Its Potency is “inactive”.

What about the Potency [4] of the same compound?
Its Potency is “inactive”.

What about the Potency [5] of the same compound?
The Potency was “inactive”.

What about the Potency [6] of the same compound?
The Potency was “inactive”.

What about the Potency [7] of the same compound?
Its Potency is “inactive”.

And the Potency [8]?
The Potency was “inactive”.

And the Potency [9]?
Its Potency is “inactive”.

What about the Potency [10] of the same compound?
The Potency was “inactive”.

And the Potency [11]?
The Potency was “inactive”.

What about the outcome [12] of the same compound?
The outcome was “inactive”.

What about the outcome [13] of the same compound?
Its outcome is “inactive”.

And the Potency [14]?
Its Potency is “inactive”.

What does the source list for `OCC(CO)N[C@H]1C[C@](O)(CO)[C@@H](O)[C@H](O)[C@H]1O`?
Potency [1]: inactive; Potency [2]: inactive; Potency [3]: inactive; Potency [4]: inactive; Potency [5]: inactive; Potency [6]: inactive; Potency [8]: inactive; Potency [15]: inactive; Potency [9]: inactive; Potency [10]: inactive; Potency [11]: inactive; outcome [12]: inactive; outcome [13]: inactive; Potency [14]: inactive

With `CCn1cc(C(=O)O)c(=O)c2cnc(N3CCNCC3)nc21` as the compound, how does the Potency [1] read?
Its Potency is “inactive”.

And the Potency [2]?
Its Potency is “inactive”.

What about the Potency [3] of the same compound?
Its Potency is “inactive”.

What about the Potency [4] of the same compound?
The Potency was “inactive”.

What about the Potency [5] of the same compound?
Its Potency is “inactive”.

And the Potency [6]?
The Potency was “inactive”.

And the Potency [8]?
The Potency was “inactive”.

And the Potency [15]?
The Potency was “inactive”.

And the Potency [9]?
Its Potency is “inactive”.

What about the Potency [10] of the same compound?
Its Potency is “inactive”.

What about the Potency [11] of the same compound?
Its Potency is “inactive”.

What about the outcome [12] of the same compound?
The outcome was “inactive”.

What about the outcome [13] of the same compound?
Its outcome is “inactive”.

And the Potency [14]?
Its Potency is “inactive”.

Which Potency [1] does the source give for `Nc1ccc(S(=O)(=O)Nc2nccs2)cc1` here?
The Potency was “inactive”.

And the Potency [2]?
Its Potency is “inactive”.

What about the Potency [3] of the same compound?
The Potency was “inactive”.

And the Potency [4]?
Its Potency is “inactive”.

And the Potency [5]?
The Potency was “inactive”.

What about the Potency [6] of the same compound?
The Potency was “inactive”.

What about the Potency [8] of the same compound?
The Potency was “inactive”.

And the Potency [15]?
Its Potency is “inactive”.

And the Potency [9]?
The Potency was “inactive”.

And the Potency [10]?
Its Potency is “inactive”.

What about the Potency [11] of the same compound?
Its Potency is “inactive”.

What about the outcome [12] of the same compound?
Its outcome is “inactive”.

What about the outcome [13] of the same compound?
Its outcome is “inactive”.

And the Potency [14]?
Its Potency is “inactive”.

What does the source list for `CN(C)CCCN1c2ccccc2CCc2ccccc21`?
Potency [1]: inactive; Potency [2]: inactive; Potency [3]: inactive; Potency [4]: inactive; Potency [5]: inactive; Potency [6]: inactive; Potency [7]: inactive; Potency [9]: 27.6 µM (active); Potency [11]: inactive; outcome [12]: inactive; outcome [13]: inactive; Potency [14]: inactive

Which Potency [1] does the source give for `O=C1O[C@H]([C@@H](O)CO)C(O)=C1O` here?
The Potency was “inactive”.

What about the Potency [2] of the same compound?
Its Potency is “inactive”.

What about the Potency [3] of the same compound?
Its Potency is “inactive”.

What about the Potency [4] of the same compound?
Its Potency is “inactive”.

What about the Potency [5] of the same compound?
Its Potency is “inactive”.

What about the Potency [6] of the same compound?
The Potency was “inactive”.

And the Potency [8]?
The Potency was “inactive”.

What about the Potency [15] of the same compound?
The Potency was “inactive”.

What about the Potency [9] of the same compound?
The Potency was “inactive”.

And the Potency [10]?
The Potency was “inactive”.

What about the Potency [11] of the same compound?
The Potency was “inactive”.

What about the outcome [12] of the same compound?
Its outcome is “inactive”.

And the outcome [13]?
Its outcome is “inactive”.

And the Potency [14]?
Its Potency is “inactive”.

For `CCCc1c(OCCCCc2nn[nH]n2)ccc(C(C)=O)c1O`, which Potency [1] is on record?
The Potency was “inactive”.

And the Potency [2]?
Its Potency is “inactive”.

And the Potency [3]?
The Potency was “inactive”.

What about the Potency [4] of the same compound?
Its Potency is “inactive”.

And the Potency [5]?
The Potency was “inactive”.

What about the Potency [6] of the same compound?
Its Potency is “inactive”.

What about the Potency [8] of the same compound?
The Potency was “inactive”.

And the Potency [15]?
Its Potency is “inactive”.

And the Potency [9]?
Its Potency is “inactive”.

What about the Potency [10] of the same compound?
Its Potency is “inactive”.

And the Potency [11]?
The Potency was “inactive”.

What about the outcome [12] of the same compound?
Its outcome is “inactive”.

What about the outcome [13] of the same compound?
The outcome was “inactive”.

And the Potency [14]?
Its Potency is “inactive”.

For `CS(=O)(=O)c1ccc([C@@H](O)[C@@H](CF)NC(=O)C(Cl)Cl)cc1`, which Potency [1] is on record?
Its Potency is “inactive”.

And the Potency [2]?
The Potency was “inactive”.

What about the Potency [3] of the same compound?
Its Potency is “inactive”.

What about the Potency [4] of the same compound?
Its Potency is “inactive”.

What about the Potency [5] of the same compound?
The Potency was “inactive”.

And the Potency [6]?
The Potency was “inactive”.

And the Potency [15]?
The Potency was “inactive”.

What about the Potency [9] of the same compound?
The Potency was “inactive”.

What about the Potency [10] of the same compound?
The Potency was “inactive”.

And the Potency [11]?
Its Potency is “inactive”.

What about the outcome [12] of the same compound?
The outcome was “inactive”.

What about the outcome [13] of the same compound?
Its outcome is “inactive”.

What about the Potency [14] of the same compound?
The Potency was “inactive”.

For `CN1CCCCC1CCN1c2ccccc2Sc2ccc(S(C)=O)cc21` (stereo unspecified), which Potency [1] is on record?
Its Potency is “inactive”.

And the Potency [2]?
The Potency was “inactive”.

And the Potency [3]?
The Potency was “inactive”.

What about the Potency [4] of the same compound?
Its Potency is “inactive”.

What about the Potency [6] of the same compound?
Its Potency is “inactive”.

What about the Potency [7] of the same compound?
The Potency was “inactive”.

And the Potency [8]?
The Potency was “inactive”.

And the Potency [10]?
Its Potency is “inactive”.

What about the Potency [11] of the same compound?
The Potency was “inactive”.

What about the outcome [12] of the same compound?
The outcome was “inactive”.

And the outcome [13]?
The outcome was “inactive”.

What about the Potency [14] of the same compound?
Its Potency is “inactive”.
